Hits are enriched below; roughly 3.1% of the tested compounds scored in any of these assays.
LEDGF integ inh: blocks HIV-1 LEDGF/p75-dependent DNA integration. TR-FRET IN-LEDGF/p75 DNA integration, Eu/Cy5. inhibition, % at 3.7 µM. hit rate 0.64% among 370,000. AID 743269;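 active = inhibition above the screen-wide mean plus 3 SD, cut at about 13% in these data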;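 note: signal is the Cy5 over europium emission ratio at 671 and 618 nm; 0% = plate median of compound wells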
KLK7 zymogen act: proKLK7 (human) activation, primary screen; hit rate 0.9% among 370,000; purified proKLK7, EDANS-DABCYL substrate fluorescence; 100% is mature enzyme control, 0% vehicle; activation, % at 7 µM; AID 652039; P49862;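 active = activation above the mean of all tested compounds plus 3 SD, computed per campaign excluding outliers beyond control limits, cut at about 13% in these data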
Rin1-Abl PPI inh: inhibitors of human Rin1-Abl protein interaction; P00519+Q13671; TR-FRET Rin1/Abl binding, biochemical; inhibition, % at 7.35 µM; hit rate 0.4% among 360,000; AID 588664; in the data active = inhibition above about 5%, passing the limit was not always enough
MBD2 DNA inh: inhibitors of human MBD2 binding to methylated oligonucleotide | Q9UBB5 | TR-FRET | inhibition, % at 4.4 µM | hit rate 0.31% among 370,000 | AID 686964; in the data active = inhibition above about 13%
UHRF1 binding: blocks human UHRF1 binding to methylated DNA | Q96T88 | UHRF1 binding to methylated oligo, TR-FRET | inhibition, % at 4.4 µM | hit rate 0.75% among 370,000; in the data active = inhibition above about 21%;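 note: UHRF1 SRA domain binding a hemimethylated CpG hairpin DNA probe; 0% = median of test compound wells and 100% = reference inhibitor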
Neddylation inh: blocks human cullin neddylation. TR-FRET cullin neddylation, biochemical. P61081+Q13564. hit rate 0.58% among 360,000. calls only at 25 µM. AID 651699; in the data active = inhibition above about 36%
Target sequence (P61081 whole entry, looked up): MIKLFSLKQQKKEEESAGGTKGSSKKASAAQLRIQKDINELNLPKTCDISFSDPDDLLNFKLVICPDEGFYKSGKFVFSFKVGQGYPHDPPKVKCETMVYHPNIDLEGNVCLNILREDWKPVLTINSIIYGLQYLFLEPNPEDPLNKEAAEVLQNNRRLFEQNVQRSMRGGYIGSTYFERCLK
Target sequence (Q13564 whole entry, looked up): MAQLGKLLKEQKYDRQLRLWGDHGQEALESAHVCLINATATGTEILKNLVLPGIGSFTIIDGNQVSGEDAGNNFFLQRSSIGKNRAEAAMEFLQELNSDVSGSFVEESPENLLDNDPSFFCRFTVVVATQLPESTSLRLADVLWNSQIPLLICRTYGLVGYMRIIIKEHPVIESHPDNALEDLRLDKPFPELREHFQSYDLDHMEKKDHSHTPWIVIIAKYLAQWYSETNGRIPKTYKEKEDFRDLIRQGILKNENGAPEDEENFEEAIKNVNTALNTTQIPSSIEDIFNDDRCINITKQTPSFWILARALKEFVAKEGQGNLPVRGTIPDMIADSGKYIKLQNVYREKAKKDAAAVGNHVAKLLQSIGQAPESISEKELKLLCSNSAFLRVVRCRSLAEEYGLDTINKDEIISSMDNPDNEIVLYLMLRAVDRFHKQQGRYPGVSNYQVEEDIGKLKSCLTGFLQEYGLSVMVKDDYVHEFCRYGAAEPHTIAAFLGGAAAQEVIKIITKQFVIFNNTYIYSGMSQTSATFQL
KLK7 act conf: confirmation of human kallikrein-7 zymogen activators. purified proKLK7, EDANS-DABCYL substrate fluorescence; scaled: vehicle 0, mature enzyme 100. AID 686949. activation, % at 7 µM. shares compounds with KLK7 zymogen act. hit rate 68% among 3,200;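 active = activation, as change over the incubation, above the mean of all tested compounds plus 3 SD, cut at about 13% in these data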
EDANS interfere: fluorescence interference counter-screen for KLK7 activators | EDANS-DABCYL substrate fluorescence interference, no enzyme, 4 h; solvent 0%, active enzyme control 100% | AID 686952 | activation, % at 7 µM | hit rate 80% among 3,200 | shares compounds with KLK7 zymogen act;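 active = activation above the all-compound mean plus 3 SD, ignoring values outside control-based bounds, cut at about 4.8% in these data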;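 note: value is the 4 h activation minus the activation read at time zero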
EDANS interf: EDANS fluorescence interference in dose response, no enzyme | shares compounds with KLK7 zymogen act | EDANS-DABCYL peptide fluorescence interference | EC50, µM | hit rate 20% among 250;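 active = compounds that raise the fluorescence signal in this interference counterscreen, with EC50 at or below 10 µM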;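 note: intact quenched peptide substrate alone read at 355 nm excitation and 520 nm emission; signal is fluorescence gain from T0 to T4 after four hours at room temperature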
* hit, by the source's call; i = inactive; / = no result given.

SMILES	LEDGF integ inh	KLK7 zymogen act	Rin1-Abl PPI inh	MBD2 DNA inh	UHRF1 binding	Neddylation inh	KLK7 act conf	EDANS interfere	others
CCCOC(=O)Oc1ccc2c(=O)c(Oc3cc(C)cc(C)c3)coc2c1	0.9	42.9*	2.8	1.1	-0.1	/	76.7*	65.3*	EDANS interf=5.04*
Fc1ccc(C2C3=C(Nc4ncnn42)c2ccccc2OC3c2ccncc2)cc1 (configuration not stated)	-0.2	13.2*	-1.9	3.7	-0.8	/	22.9*	25.6*
N#Cc1ccc2c(c1)nc1ccccn12	-0.4	21.4*	-5.6	-3.6	-6.6	/	27.4*	23.2*	EDANS interf=>69.6
C=CCOC(=O)C1=C(C)NC(SCC(=O)NC(=O)OCC)=C(C#N)C1c1cccnc1 (configuration not stated)	0.8	20.1*	-0.3	-1.9	0.4	i	26.5*	16.7*	EDANS interf=4.44*
CNC[C@H](NC[C@@H](NCCCc1ccccc1)c1ccccc1)[C@H](C)O	3.6	0.1	1.8	3.5	7.2	i	/	/
O=C(CSCc1ccco1)N1CCc2ccccc21	/	/	1.4	/	/	i	/	/
Cc1cccc(C)c1NC(=O)C1(C)CSCC(=O)N1CCCn1ccnc1 (configuration not stated)	-0.4	-0.3	/	-6.0	0.9	i	/	/
O=C(c1ccccc1)C1(c2ccccc2)OC1c1ccccc1 (configuration not stated)	-1.6	-0.1	0.6	5.3	-1.9	i	/	/
CC(=O)N1Cc2cc(C(=O)NCC(F)(F)F)nc(-c3cccc(-c4cc5ccccc5o4)c3)c2[C@H]1CCO	-0.4	0.2	/	-0.3	0.6	/	/	/
COc1ccc(-c2ccc(C#N)c(SCC(=O)NCc3ccco3)n2)cc1OC	-1.2	-11.7	-2.3	0.3	-1.2	i	/	/
OC(c1ccccc1)(c1ccc(F)cc1)C(c1ccccc1)N1CCOCC1 (configuration not stated)	/	/	0.9	/	/	i	/	/
COc1ccc(-c2c(C)oc3c(CN4CCCCC4C)c(O)ccc3c2=O)cc1 (configuration not stated)	-0.6	41.0*	3.1	1.8	-2.1	/	49.8*	51.8*
CCN(CC)CCN1C(=O)c2ccccc2NC1c1ccc(C)cc1 (configuration not stated)	0.4	74.6*	0.2	7.1	5.9	/	28.8*	37.1*
Cc1ccc2c(c1)c1c(n2CC(O)Cn2ccnc2C)C(=O)CCC1 (configuration not stated)	-1.9	16.9*	-2.7	-4.5	-3.6	/	8.9	14.7*
Cc1cccc(N2C(=O)CC(N(O)c3ccccc3)C2=O)c1 (configuration not stated)	6.3	273.7*	1.3	-1.6	-1.3	i	348.8*	365.8*
CCCCCCC12C(=Cc3cc4c(cc31)OCCO4)c1cc(OC)c(OC)cc1C(CC(=O)O)N2C(=O)OC (configuration not stated)	1.9	1.1	/	-3.3	-1.8	/	/	/
CCOC(=O)NN1C(=O)c2ccccc2NC1c1ccc(OC)c(OC)c1 (configuration not stated)	2.5	19.7*	3.3	0.2	-0.5	/	25.1*	26.4*
COc1ccccc1-c1coc2c(CN(C)C)c(O)ccc2c1=O	8.6	50.5*	-0.3	-6.7	-2.1	/	78.1*	70.2*
CCN(CC)C1CCN(Cc2c(C(=O)N3CCCCCCC3)nc3ccc(Cl)cn23)C1 (configuration not stated)	-2.8	0.3	1.9	-3.5	-0.8	i	/	/
CCOC(=O)C1CCN(c2ncnc3c2[nH]c2cccc(OC)c23)CC1	-2.1	19.2*	-7.8	-5.8	3.0	/	23.5*	14.4*	EDANS interf=i
Cc1ccc(C2C=C(c3ccccc3)Nc3nc(N4C(=O)CCC4=O)nn32)cc1 (configuration not stated)	-1.0	90.8*	6.6	4.0	-1.8	/	-53.1	-89.5
Cc1cc(=O)oc2cc(NS(=O)(=O)c3ccc(F)cc3)ccc12	-6.7	79.4*	-1.7	0.9	0.0	/	64.8*	74.6*
O=C(/C=C/c1ccc2c(c1)OCO2)Nc1nncs1	-2.3	13.1*	-2.0	1.9	0.8	/	-22.1	-196.4
COc1ccc(-c2cc(C(=O)NC3CC3)c3ccccc3n2)cc1	4.3	42.3*	-1.3	-0.4	-3.4	/	25.3*	15.4*	EDANS interf=>69.5
Cc1ccc2oc(=O)cc(CN3CC(C)OC(C)C3)c2c1 (configuration not stated)	-6.2	0.8	1.8	0.7	0.4	i	/	/
SMILES	LEDGF integ inh	KLK7 zymogen act	Rin1-Abl PPI inh	MBD2 DNA inh	UHRF1 binding	Neddylation inh	KLK7 act conf	EDANS interfere	others
O=C(CCN1C(=O)C2CC=CCC2C1=O)OCC(=O)c1ccc(F)cc1 (configuration not stated)	-1.3	0.6	3.6	-0.7	-0.2	i	/	/
CCCN1CCN(C(=O)c2cc3c(s2)-c2ccccc2OC3)CC1	-2.5	66.5*	-0.8	-3.0	1.6	i	-93.9	83.7*
COc1ccc(NC(=O)COc2ccc(/C=C/c3cc[n+](C)cc3)cc2OC)cc1	2.0	30.6*	-4.8	-4.3	-5.5	i	63.7*	67.8*
O=C(CC[C@H]1O[C@@H](n2cnc3c(NC(=O)c4ccccc4)ncnc32)[C@H](O)[C@@H]1O)NCC(c1ccccc1)c1ccccc1	-3.4	0.8	0.5	1.4	0.0	i	/	/
Cc1ccc(-c2cnc(-c3ccncc3)o2)cc1	4.7	73.7*	-4.8	-8.2	-8.9	/	65.0*	69.8*
Cc1cc(-c2nc3ncccc3o2)ccc1N	1.3	40.2*	-5.4	-0.6	-15.0	/	66.9*	67.3*
Cc1cc(/C=N/NC(=O)c2ccc(O)cc2)c(C)n1CC(C)C	0.4	-0.2	-2.0	-10.7	-2.7	i	/	/
COc1ccc(-c2cc(C(F)(F)F)c(C#N)c(=O)[nH]2)cc1	-1.5	17.3*	-2.0	-4.8	2.0	/	40.5*	43.0*
COc1ccc2c(c1OC)C(=O)OC2CC(=O)c1ccc2c(c1)OCO2 (configuration not stated)	3.9	17.7*	6.3	-1.3	2.6	i	11.6	11.6*
O=C(NCc1ccco1)Nc1ccc(Br)cc1	-2.7	0.2	0.8	1.2	1.3	i	/	/

Assay outcomes (PubChem BioAssay)
